Assay results as given in PubChem BioAssay (NCI).
“And” between values parts separate entries of the source, which are not always exact repeats. Identical values can stand only once. The panel holds about 79,000 compounds, 15% with a hit somewhere; the sample as a whole holds those more often. The source made the active and inactive calls. No stated cut-off is given here; in the data, active means growth inhibition above about 70%; inactive means the rest. Where a SMILES comes first, the peptide text is derived from it.

Key:
[1] = NCI Yeast Anticancer Drug Screen. Data for the rad50 strain (AID 155);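 further: 0% = growth of vehicle-only cultures of the same strain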; conditions: S. cerevisiae rad50 strain growth inhibition, hits give high values; at 50.0 µM unless noted
How it was run: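 Relative growth inhibition (compound vs vehicle) was measured in yeast with a defined repair-gene alteration.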

[2] = NCI Yeast Anticancer Drug Screen. Data for the mec2-1 strain (AID 157); conditions: S. cerevisiae mec2-1 strain, hits give high values; at 50.0 µM unless noted
How it was run: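 Each compound was tested on mec2-1 yeast, a strain altered in DNA damage repair or cell cycle control. Growth inhibition is reported relative to vehicle.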

[3] = NCI Yeast Anticancer Drug Screen. Data for the sgs1 mgt1 strain (AID 161);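 further: 0% = growth of cultures given vehicle only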; conditions: S. cerevisiae sgs1 mgt1 strain, hits give high values; at 50.0 µM unless noted
How it was run: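 Mutant yeast exposed to compound; growth scored against vehicle-only wells.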

[4] = NCI Yeast Anticancer Drug Screen. Data for the cln2 rad14 strain (AID 165);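 further: 0% = growth equal to vehicle treated cultures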; conditions: S. cerevisiae cln2 rad14 strain, hits give high values; at 50.0 µM unless noted
How it was run: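 Test compounds were added to cln2 rad14 yeast cultures; inhibition of growth was then determined by comparison with vehicle treatment.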

[5] = NCI Yeast Anticancer Drug Screen. Data for the bub3 strain (AID 167); conditions: S. cerevisiae bub3 mutant strain, hits give high values; at 50.0 µM unless noted
How it was run: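 Screening used yeast with an engineered genetic alteration affecting cell cycle control. Compound-exposed cultures were compared with vehicle cultures, and reduced growth was taken as inhibition.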

[6] = NCI Yeast Anticancer Drug Screen. Data for the mlh1 rad18 strain (AID 175); conditions: S. cerevisiae mlh1 rad18 strain growth inhibition, hits give high values; at 50.0 µM unless noted
How it was run: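 Inhibition values reflect reduced growth of mutant yeast versus vehicle-treated controls following compound exposure; the mutations affect DNA damage repair.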

Measured: growth inhibition

CS(C)=NC(=Nc1ccccc1)c1ccccc1
inactive: [1] 6.9% | [2] 9.6% | [3] -12% | [4] -26.4% | [5] 9.7% | [6] 2.05%

CC(=O)Oc1cc(S(=O)(=O)Nc2n[nH]c(N)n2)c(S)cc1Cl
inactive: [1] -22.8% | [2] -18.3% | [3] -1.2% | [4] 11.7% | [5] -9.55% | [6] 8.45%

COc1ccc(Nc2nc3ccccc3nc2-c2cccs2)cc1OC
inactive: [1] -5.8% | [2] -2% | [3] 13.9% | [4] 9.3% | [5] -0.7% | [6] -23.4%

Cc1cc(C)c2nccc(NCCCN(C)C)c2c1[N+](=O)[O-]
inactive: [1] 5.65% | [2] 5% | [3] -1.8% | [4] 5.35% | [5] -10.8% | [6] -78.5%

N#CC(C(=O)C(=O)Nc1nccs1)c1ccccc1 (stereo not given)
inactive: [1] 5.85% | [2] -0.85% | [3] 4.75% | [4] 41.9% | [5] 17.2% | [6] 16%

OCC1OC(n2cnc3c2NC=NC[C@H]3O)C(O)C1O (stereo not given in full)
inactive: [1] 32.4% | [2] -3.8% | [3] 25.4% | [4] -7.55% | [5] 6.25% | [6] 25.8%

COc1ccc(/C(C)=N/NC(=O)c2ccncc2)cc1OC
inactive: [1] -9.6% | [2] -9.9% | [3] -18.6% | [4] -12.7% | [5] -40% | [6] -4.2%

CNC(=O)CNC(=O)C(NC(=O)CNC(=O)C1CCCN1C(=O)C(C)NC(=O)C(NC(C)=O)C(C)C)C(C)C (stereo not given) (Ac-VAPGVG-NHMe; configuration not given here)
inactive: [1] 0.3% | [2] -13.9% | [3] 3.55% | [4] -6.6% | [5] -11.7% | [6] -4.75%

OCc1ccc(Cl)c(Cl)c1
inactive: [1] -4.15% | [2] -11.9% | [3] 0.1% | [4] 8.15% | [5] 2.8% | [6] 3.3%

Cn1c2ccccc2c2nnc(NCCCO)nc21
inactive: [1] 18.9% | [2] 21.7% | [3] 18.8% | [4] 43.3% | [5] 25% | [6] 11.2%

CC(=O)OC1CC2CC1C1OC21 (stereo not given)
inactive: [1] -2.25% | [2] -15.3% | [3] -22.1% | [4] -1.8% | [5] -11.7% | [6] -6.65%

O=C(N/N=C(\c1nc2ccc(Cl)cc2[nH]c1=O)C(O)c1ccccc1Cl)c1ccncc1 (stereo not given)
inactive: [1] 16.6% | [2] 20% | [3] 8.7% | [4] 18.7% | [5] 30.9% | [6] 37%

CC(C)(C)c1cc(-n2nc3ccccc3[n+]2[O-])c(O)c(C(C)(C)C)c1
inactive: [1] 4.35% | [2] 12.8% | [3] 20.1% | [4] 18.6% | [5] -0.6% | [6] 33.6%

CCCCCCCCCCCCOC(=O)NC1c2ccccc2Oc2ccccc21
inactive: [1] 30.4% | [2] 17.6% | [3] 26.6% | [4] 32.5% | [5] 19.6% | [6] 43.4%

c1ccc(CNCCNCc2ccccc2)cc1
inactive: [1] 0.3% and 58.3% | [2] 4.75% and -16.4% | [3] 14.4% and 50.9% | [4] -56.7% and -11.3% | [5] -11.7% and 0.05% | [6] -5.35% and 46%

CC(=O)NC1C(OCc2ccccc2)OC(CO)C(O)C1OCC(=O)NC(C)C(=O)NC(CCC(=O)NCCCCCNc1c2ccccc2nc2cccc([N+](=O)[O-])c12)C(N)=O (stereo not given)
active: [1] 78.8% | [2] 87.3% | [3] 79% | [4] 78.8% | [6] 89%
inactive: [5] 53.5%

CC1(CO)C2CCC(CC2)C1CO (stereo not given)
inactive: [1] -3% | [2] 1.85% | [3] -4.4% | [4] -20.2% | [5] -5.1% | [6] 2.5%

CSC(=Nc1ccccc1Cl)NC(=O)c1ccc(Br)cc1
inactive: [1] -9.65% | [2] 20.7% | [3] 5.7% | [4] 19.3% | [5] 7.8% | [6] -8.4%

C=C(c1c(C)cccc1OC(C)=O)c1c(C)cccc1OC(C)=O
inactive: [1] -8.8% | [2] -10.6% | [3] -0.6% | [4] -9.1% | [5] 17.3% | [6] -6.55%

O=NC1C(Br)C2CC1C1C(Br)C(Br)CC21 (stereo not given)
inactive: [1] 4.45% | [2] 5.95% | [3] 13.3% | [4] 0.15% | [5] -1.2% | [6] 6.7%

N.N.N.N.O=C([O-])O.O=C([O-])[O-].[Co+3]
inactive: [1] 2.15% | [2] 3.4% | [3] 12.1% | [4] 26.9% | [5] 24.2% | [6] 8.95%

CCC1CSC(NS(=O)(=O)c2ccc(N)cc2)=N1 (stereo not given)
inactive: [1] -18.4% | [2] -3.5% | [3] -0.7% | [4] -39% | [5] 2.15% | [6] 1.3%

Cc1ccc(S(=O)(=O)N/N=C(/c2nc3ccc([N+](=O)[O-])cc3[nH]c2=O)C(O)c2ccc(C(O)/C(=N\NS(=O)(=O)c3ccc(C)cc3)c3nc4ccc([N+](=O)[O-])cc4[nH]c3=O)cc2)cc1 (stereo not given)
inactive: [1] -16.6% | [2] -27.6% | [3] -26.2% | [4] 0.6% | [5] -32.7% | [6] -10.3%

CCCCN(CCCC)CC(=O)NC(=O)c1ccccc1
inactive: [1] -9.55% | [2] -5.55% | [3] 3.35% | [4] -38.5% | [5] 10.8% | [6] -14.3%

CC/C(=N/NC(N)=O)c1ccc(C)cc1
inactive: [1] -11.9% | [2] -11.8% | [3] -10.2% | [4] -21.1% | [5] 2.75% | [6] -8.9%

CC(C)N(C(C)C)S(C)(=O)=O
inactive: [1] -0.3% | [2] -0.5% | [3] -3.9% | [4] -17.8% | [5] 10.3% | [6] 3.1%

O=C(c1ccccc1)c1ccc(NC(=O)C(F)(F)F)cc1
inactive: [1] 15.7% | [2] 5.9% | [3] 3.85% | [4] 4.75% | [5] -0.15% | [6] 18.9%

CC1=NN(C(=O)c2ccccc2O)C(=O)/C1=C/c1ccccc1O
inactive: [1] -29.1% | [2] -11.8% | [3] -14.8% | [4] -9.7% | [5] -39.5% | [6] -24.6%

O=Cc1c[nH]c2ccc(F)cc12
inactive: [1] 9.85% | [2] -19.4% | [3] 20.6% | [4] 14.3% | [5] 19.9% | [6] 23.4%

O=S(=O)(O)c1ccc(N=Nc2ccc(O)cc2)cc1
inactive: [1] -15.8% and 28.8% | [2] -27.9% and -10.4% | [3] -10.1% | [4] -53.9% | [5] 3.7% | [6] -17.4% and 8.65%

CCCCCCCCCCCCCCCCCCOC(=O)CC(C)=O
inactive: [1] -2.75% | [2] -4.55% | [3] -12.2% | [4] -5% | [5] -9.2% | [6] 3.95%

O=c1nc(NCc2ccco2)ccn1C1OC(CO)C(O)C1O (stereo not given)
inactive: [1] 12.3% | [2] 9.45% | [3] 12.6% | [4] 13.9% | [5] -0.2% | [6] 14.6%

CN1C2=NC(=O)NC(=O)C23OC3c2ccccc21 (stereo not given) (tested in a mixture with another compound)
inactive: [1] 6.35% | [2] 12% | [3] -0.45% | [4] 14.7% | [5] 1.75% | [6] 18.9%

O=c1c2ccc(Cl)cc2nc2nc(-c3ccccc3)c3cc(Cl)ccc3n12
inactive: [1] 57.6% | [2] 31.2% | [3] 37.4% | [4] 22.9% | [5] 6.3% | [6] 46.5%

CCOC(=O)c1c(C)cc(=O)oc1C
inactive: [1] -8.65% and 3.95% | [2] 7.55% and -1.6% | [3] -4.65% and -3.25% | [4] -31.3% and -11.1% | [5] 2.3% and -1.7% | [6] -11.8% and 8.75%

O=C1CCC2OC(=O)C3CCCC1C23 (stereo not given)
inactive: [1] -6.05% | [2] -1.85% | [3] -19% | [4] 0.1% | [5] -2.65% | [6] -14.2%

OCC12c3ccccc3C3c4ccccc4C1C32 (stereo not given)
inactive: [1] 10.2% | [2] -17.4% | [3] -4.05% | [4] -31.1% | [5] -18.9% | [6] 0.95%

CC(C)CCC[C@@H](C)[C@H]1CC[C@H]2[C@@H]3CCC4=CC(=O)NCC[C@]4(C)[C@H]3CC[C@]12C
inactive: [1] 12.8% | [2] -3.25% | [3] 34.6% | [4] 27.2% | [5] -9.35% | [6] 15.9%

O=C1OC(c2ccccc2)=N/C1=C\c1ccccc1
inactive: [1] -24% and 23.1% | [2] -12.6% and 10.6% | [3] -15.5% and 20.9% | [4] -5.7% and -23.2% | [5] 3.9% and -15.2% | [6] -8.7% and 26.8%

C[n+]1c(/C=C\C=C\c2ccccc2)sc2ccccc21
inactive: [1] 16.6% | [2] 2.05% | [3] 16.1% | [4] 18.1% | [5] 3% | [6] 11.2%
